Hits are enriched below; roughly 3.2% of the tested compounds scored in any of these assays.
TMEM16A act: TMEM16A chloride channel activators or potentiators, primary screen, cell-based, HTS | Anoctamin-1 (Mus musculus), Q8BHY3 | HEK293 TMEM16A/YFP-H148Q/I152L, iodide quench fluorescence; stronger effect = lower value | B-score at 10 µM | hit rate 0.3% among 340,000 | AID 623877, 2012;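 active means fluorescence-ratio B-score plate-corrected deviation score at least 3 library SD below zero, with starting fluorescence score within 5 deviations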;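 further: channel opened by trigger with iodide after compound preincubation; score built on the fluorescence ratio of max minus min over baseline; more negative score means more quench and so TMEM16A activation or potentiation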
Rce1 inhib: yeast Rce1p protease inhibitors, primary screen, biochemical, fluorescence, cell-free homogeneous; CAAX prenyl protease 2 (Saccharomyces cerevisiae (strain ATCC 204508 / S288c)), Q03530; yeast membranes, quenched prenylated peptide cleavage fluorescence; calls only; hit rate 0.27% among 290,000; AID 2563, 2010;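 active means fall in fluorescence gain of 50% or more versus controls, with final raw signal at or below 3038400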;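 further: plate controls were neutral control wells for no effect and wells lacking membranes for full effect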
ANO1 block: TMEM16A chloride channel inhibitors, primary screen, cell-based, HTS; hit rate 1.2% among 310,000; AID 588511, 2011; normalized B-score (activity score, 25-100; higher = stronger inhibition) at 10 µM; HEK293 TMEM16A/YFP iodide influx fluorescence, ionomycin; Anoctamin-1 (Mus musculus), Q8BHY3;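 active means ratio plate-corrected score three or more library SD toward inhibition, starting fluorescence score within five deviations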;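 further: score derived from kinetic fluorescence span divided by baseline fluorescence per well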
Kir21 inh: inhibitors of mouse Kir2.1 inward-rectifier potassium channel. Inward rectifier potassium channel 2 (Mus musculus), P35561. hit rate 0.85% among 310,000. HEK293-Kir2.1, FluxOR thallium flux fluorescence; stronger effect = lower value. B-score at 10 µM;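 active means fluorescence ratio B-score at or below minus 3 SD of library scores, with starting-brightness B-score within 2 SD, cut at about -4.2 in these data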;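 further: channel flux triggered by added potassium and thallium sulfate stimulus; B-score of peak minus minimum fluorescence over baseline after thallium stimulus; more negative B-score means stronger Kir2.1 block with less thallium influx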
Target sequence (P35561 whole entry, looked up): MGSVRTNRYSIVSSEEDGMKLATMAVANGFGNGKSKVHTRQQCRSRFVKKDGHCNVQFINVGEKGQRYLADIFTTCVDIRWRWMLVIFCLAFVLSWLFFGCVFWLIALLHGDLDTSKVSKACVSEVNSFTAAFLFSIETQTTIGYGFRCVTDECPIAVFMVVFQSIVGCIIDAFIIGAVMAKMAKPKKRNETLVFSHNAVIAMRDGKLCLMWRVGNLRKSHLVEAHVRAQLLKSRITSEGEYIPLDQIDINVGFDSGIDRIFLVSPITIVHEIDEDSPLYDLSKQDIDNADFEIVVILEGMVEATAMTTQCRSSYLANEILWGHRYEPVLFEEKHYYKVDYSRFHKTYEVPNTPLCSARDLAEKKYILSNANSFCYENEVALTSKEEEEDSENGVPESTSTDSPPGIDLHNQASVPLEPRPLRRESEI
CHT inh: inhibitors of human choline transporter CHT; CHT-expressing cells, membrane potential dye, choline response; stronger effect = lower value; AID 488975, 2010; hit rate 0.86% among 310,000; High affinity choline transporter 1 (Homo sapiens), Q9GZV3; B-score at 10 µM;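 active means B-score over 3 SD under the library average, and starting fluorescence ratio not unusually high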;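 further: choline stimulus applied at its EC90 after an EC20 pre-addition; B-score computed on integrated fluorescence ratio after choline addition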
CHT allo act: CHT positive allosteric modulators, primary screen, cell-based, membrane potential dye, choline EC20. B-score at 10 µM. CHT-expressing cells; stronger effect = higher value; LV-AA mutant CHT in HEK293 cells. hit rate 0.49% among 310,000. High affinity choline transporter 1 (Homo sapiens), Q9GZV3;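 active means initial fluorescence not abnormally high and integrated response B-score, plate-corrected, over 3 SD above library mean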
CHT inh conf: CHT inhibitors, confirmation, cell-based, membrane potential dye, duplicate; shares compounds with CHT inh; CHT-expressing cells, choline membrane potential dye; LV-to-AA substituted CHT, HEK293 cells; CHT activity remaining % of control (stronger effect = lower value), % at 10 µM; hit rate 70% among 2,400; AID 493221, 2011;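 active means choline transporter activity left, mean of duplicates at 10 µM, below buffer-only control mean minus 3 SD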;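 further: depolarization triggered by choline at its EC90 following an EC20 pre-addition; 0% = hemicholinium-3 full block and 100% = buffer-only control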
HEK293 MPD ctr: membrane potential effects in parental HEK293, counter-screen for CHT inhibitor project, cell-based, membrane potential dye; choline response; active = decrease or increase beyond buffer ±3SD; AID 493222, 2011; hit rate 4% among 2,400; membrane potential ratio readout (active if shifted either direction beyond buffer ±3SD; no single direction) at 10 µM; shares compounds with CHT inh;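 further: parental cells lack the transporter so any hit is non-specific; ratio is peak minus trough fluorescence over baseline after EC90 choline challenge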
Active calls of the source: *; i = inactive; x = not tested or not shown.

SMILES	TMEM16A act	Rce1 inhib	ANO1 block	Kir21 inh	CHT inh	CHT allo act	CHT inh conf	HEK293 MPD ctr
CCC1Sc2ccccc2N(CC(=O)NC2CC2)C1=O (stereo not drawn)	i	i	i	1.1	i	i	x	x
COc1ccc(CCNC(=O)CSc2ccc(NC(C)=O)cc2)cc1OC	i	i	i	0.23	i	i	x	x
CC(Nc1ccc2ccccc2c1)C(=O)N/N=C/c1ccncc1 (stereo not drawn)	i	x	x	x	x	x	x	x
CCCC[n+]1c(C)sc2cc(OC)ccc21	i	i	i	-0.09	i	i	x	x
O=C(Nc1nc2c(ccc3ccccc32)s1)c1cc([N+](=O)[O-])ccc1N1CCOCC1	x	i	i	-2	i	i	x	x
O=C(Nc1nnc(-c2ccc(F)cc2)o1)c1cc(Cl)sc1Cl	i	i	i	-0.7	-6.8*	i	63%*	i
O=C(Cc1cccs1)NNC(=S)NCc1ccc(Cl)cc1	i	i	i	-2.4	i	i	x	x
S=c1[nH]nc(COc2ccccc2)n1Cc1ccccc1	i	i	i	-0.67	i	i	x	x
NC(=O)Cn1c(=O)n(CCCC(=O)NC2CCN(Cc3ccccc3)CC2)c(=O)c2ccccc21	i	i	i	0.03	-5.6*	i	i	i
COc1ccc(C2(C(=O)Nc3ccc(S(=O)(=O)Nc4nc(C)cc(C)n4)cc3)CCCC2)cc1OC	i	i	i	0.26	-7.7*	i	29%*	i
CC1CCCN(C(=S)Nc2ccc(S(=O)(=O)N3CCCCC3)cc2)C1 (stereo not drawn)	i	i	i	0.07	-13*	i	i	i
CC1CCCCC1NC(=O)c1c(O)nc2ccccn2c1=O (stereo not drawn)	i	i	i	-0.34	-7.1*	i	60%*	i
O=C(O)CN1C(=O)/C(=C/C=C/c2ccccc2)SC1=S	i	i	i	-0.08	-8.5*	i	40%*	i
Fc1ccccc1NC(=S)NNc1ncc(C(F)(F)F)cc1Cl	i	i	100*	0.39	-8.1*	i	60%*	i
O=C(NCCCN1CCOCC1)c1ccccc1	i	i	i	0.39	i	i	x	x
COc1ccc(/C(O)=C2/C(=O)C(=O)N(c3ccccn3)C2c2cccc(Cl)c2)cc1 (stereo not drawn)	i	i	i	-0.28	-5.3*	i	59%*	i
Cc1cccc(C)c1-n1nnnc1C(C)(C)N1CCN(N=O)CC1	i	i	i	-0.21	-7.2*	i	i	i
CCC1CCCCN1S(=O)(=O)c1ccc(NC(=O)c2nc(S(C)(=O)=O)ncc2Cl)cc1 (stereo not drawn)	i	i	i	-1.9	-6.4*	i	12%*	i
CN(CCNC(=O)CN1CCN(Cc2ccccc2Cl)C1=O)Cc1ccccc1	i	i	i	-4.1	-6.5*	i	43%*	i
CC1(c2ccccc2)CC(C)(C)N2C(=O)C(=O)c3cccc1c32 (stereo not drawn)	i	i	i	-2.1	-5.3*	i	i	i
CN1CCN(c2ccc(Cl)cc2NC(=O)c2ccc(=O)n(C)n2)CC1	i	i	i	1	-5.6*	i	56%*	5.3*
O=C(COc1ccccc1-c1ccccc1)NNC(=O)NC1CCCCC1	i	i	i	-0.08	-6.3*	i	34%*	i
CC(C)(C)NC(=O)C(c1ccccc1)N(Cc1ccco1)C(=O)c1csnn1 (stereo not drawn)	i	i	i	-1.2	i	i	x	x
COc1ccc(CCNC(=O)c2cc3c(C)nccc3[nH]c2=O)cc1OC	i	i	i	0.49	i	i	x	x
CCc1ccc(OC(C)C(=O)Nc2ccc(S(=O)(=O)Nc3nccs3)cc2)cc1 (stereo not drawn)	i	i	i	3.3	-5*	i	59%*	i
SMILES	TMEM16A act	Rce1 inhib	ANO1 block	Kir21 inh	CHT inh	CHT allo act	CHT inh conf	HEK293 MPD ctr
CCC(=O)N1CCc2cc(S(=O)(=O)N(CC)c3cccc(C)c3)ccc21	i	i	i	2	i	i	x	x
Cc1cc(C)c(O)c(CN(C)Cc2cc(Cl)cc(Cl)c2O)c1	i	x	x	x	x	x	x	x
COc1ccc(OCc2cccc(C(=O)NN)c2)cc1	i	i	i	-0.1	i	i	x	x
Cc1nc(-c2ccc(S(=O)(=O)N3CCCN(CCc4ccccc4)CC3)s2)cs1	i	i	i	-0.72	-5.4*	i	i	i
COc1ccc(C(CNC(=O)c2ccc(S(=O)(=O)Nc3ccccc3OC)cc2)N2CCCC2)cc1 (stereo not drawn)	i	x	x	x	x	x	x	x
O=C(CN1C(=O)c2ccccc2C1=O)Nc1ccc(Cl)cn1	i	i	i	0.36	-5.1*	i	i	i
CCOc1nc(-c2ccccc2)ncc1Oc1ccccc1	i	i	i	1.3	-5*	i	i	i
Cc1cc(C)c(C)c(S(=O)(=O)N2CCC(C(=O)N3CCCCCCC3)CC2)c1C	i	i	i	-1.1	i	i	x	x
COc1ccccc1CN1C(=NC(=O)C2CCCCC2)SC2CS(=O)(=O)CC21 (stereo not drawn)	i	i	i	2.4	i	i	x	x
CCOC(=O)c1c(S(=O)(=O)NCC(=O)NCc2cccc(C)c2)c(C)n(C)c1C	i	i	i	0.77	i	i	x	x
O=C(C1CCCN(c2ncnc3c2nc2n3CCCCC2)C1)N1CCN(c2ccccc2F)CC1 (stereo not drawn)	i	i	i	0.24	-8.9*	i	-11%*	i
O=C(Nc1cccc2ncccc12)c1cccc(F)c1	i	i	i	0.07	i	i	x	x
C(=N\Nc1nccc(-c2cccnc2)n1)/c1ccccc1	i	i	i	-0.63	-12*	i	i	i
CCCNC(=O)c1ccccc1NC(=O)c1ccc2c(c1)NC(=O)C(C)S2 (stereo not drawn)	i	i	i	0.12	-5.9*	i	65%*	i

Screening results (PubChem)
